Measurements from the supplement of paper PMC3616981.
± gives the standard deviation of the averaged measurements.

Columns and labels:
[1] = compound: CC(C)c1cccc(C(C)C)c1N1C(=O)c2ccc(O)cc2C1=O; test: reporter fold induction vs vehicle; higher = higher reporter activity
Outline: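 Multiplexed cellular biosensor reporter system with cis response-element and trans nuclear-receptor transcription factor reporter constructs (48 cis, 25 trans) and homogeneous detection, tested in ToxCast Phase II at 8 concentrations (0.091–200 µM). Reporter activity is given as fold induction relative to vehicle control. Replicates were averaged where present.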

[2] = compound: CC(C)c1cccc(C(C)C)c1N1C(=O)c2ccc(O)cc2C1=O; test: BioMAP readout fold decrease vs vehicle (vehicle/treated); higher = stronger decrease of the readout vs vehicle (values <1 mean increase)
Method: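 BioSeek BioMAP human primary cell (co-)culture systems (3C, 4H, LPS, SAg, BE3C, CASM3C, hDFCGF, KF3CT) treated with 5HPP-33 at 1.48, 4.44, 13.3 and 40 µM. Read-outs are protein levels by ELISA, proliferation and SRB total protein. Duplicate rows per assay are averaged as replicates. Tested in ToxCast Phase II for this study; exposure time not stated.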
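Throughout, for BioMAP readout fold decrease vs vehicle (vehicle/treated): Co-cultures of keratinocytes, bronchial epithelial and smooth muscle cells, fibroblasts, HUVECs and PBMCs under stimuli like LPS, TNF-α, IFN-γ, IL-1β, TGF-β or EGF, SRB reflecting cytotoxicity.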

Row | Target | reporter fold induction ([1]; 0.091 µM) | reporter fold induction ([1]; 0.274 µM) | reporter fold induction ([1]; 0.823 µM) | reporter fold induction ([1]; 2.469 µM) | reporter fold induction ([1]; 7.407 µM) | reporter fold induction ([1]; 22.22 µM) | reporter fold induction ([1]; 66.67 µM) | reporter fold induction ([1]; 200 µM) | BioMAP readout fold decrease ([2]; 1.48 µM) | BioMAP readout fold decrease ([2]; 4.44 µM) | BioMAP readout fold decrease ([2]; 13.3 µM) | BioMAP readout fold decrease ([2]; 40 µM)
1 | Xbp1_CIS | 1.06 | 0.98 | 0.93 | 0.937 | 1.21 | 1.13 | 1.74 | 4.47 | – | – | – | –
2 | PPARd_TRANS | 1.05 | 0.856 | 0.9 | 1.11 | 0.953 | 1.14 | 1.27 | 1.45 | – | – | – | –
3 | ERE_CIS | 1.55 | 2.27 | 1.01 | 0.967 | 4.09 | 3.27 | 4.08 | 0.978 | – | – | – | –
4 | C_EBP_CIS | 1.02 | 0.969 | 1.04 | 1.04 | 1.12 | 0.945 | 1.31 | 1.32 | – | – | – | –
5 | VDRE_CIS | 1.07 | 1.09 | 0.969 | 0.979 | 1.62 | 1.76 | 2.18 | 3.25 | – | – | – | –
6 | IR1_CIS | 1.07 | 0.953 | 1.02 | 1.01 | 1.08 | 0.864 | 0.788 | 0.644 | – | – | – | –
7 | THRa1_TRANS | 1.06 | 1.01 | 1.07 | 1.3 | 0.83 | 0.993 | 1.35 | 0.658 | – | – | – | –
8 | GATA_CIS | 1 | 0.993 | 0.983 | 1.05 | 0.98 | 0.902 | 1.07 | 0.842 | – | – | – | –
9 | TGFb_CIS | 1.08 | 0.916 | 0.91 | 0.906 | 0.939 | 1.03 | 1.23 | 0.915 | – | – | – | –
10 | VDR_TRANS | 1.07 | 1.13 | 1.1 | 1.39 | 1.07 | 1.41 | 1.2 | 1.54 | – | – | – | –
11 | CAR_TRANS | 1.1 | 0.946 | 0.997 | 0.985 | 0.814 | 0.835 | 0.84 | 0.343 | – | – | – | –
12 | DR5_CIS | 0.96 | 1.09 | 1.11 | 0.929 | 1.98 | 2.11 | 1.71 | 2.04 | – | – | – | –
13 | GLI_CIS | 1.04 | 0.925 | 1 | 1.04 | 0.914 | 0.833 | 1.19 | 2.1 | – | – | – | –
14 | PPARg_TRANS | 1.01 | 1.06 | 0.946 | 0.881 | 1.19 | 1.53 | 1.62 | 1.47 | – | – | – | –
15 | KF3CT_uPA | – | – | – | – | – | – | – | – | 1.016 ± 0.0099 | 1.015 ± 0.01 | 0.969 ± 0.012 | 2.15 ± 0.47
16 | KF3CT_MCP1 | – | – | – | – | – | – | – | – | 1.03 ± 0.041 | 0.926 ± 0.043 | 0.7754 ± 0.0028 | 1.14 ± 0.36
17 | KF3CT_IP10 | – | – | – | – | – | – | – | – | 0.9935 ± 0.0028 | 1.06 ± 0.035 | 1.39 ± 0.016 | 7.16 ± 0.78
18 | 3C_TissueFactor | – | – | – | – | – | – | – | – | 0.903 ± 0.018 | 0.906 ± 0.021 | 0.943 ± 0.014 | 1.43 ± 0.2
19 | Sp1_CIS | 1.04 | 1.04 | 1.02 | 0.989 | 1.11 | 1.08 | 1.39 | 2.02 | – | – | – | –
20 | 3C_uPAR | – | – | – | – | – | – | – | – | 1.13 ± 0.03 | 1.15 ± 0.053 | 1.43 ± 0.1 | 2.6 ± 0.15
21 | PPARa_TRANS | 1.19 | 1.13 | 0.988 | 0.988 | 0.912 | 0.775 | 0.936 | 0.812 | – | – | – | –
22 | RARg_TRANS | 1.16 | 0.981 | 1.09 | 1.21 | 1.54 | 1.83 | 1.82 | 0.812 | – | – | – | –
23 | hDFCGF_IL8 | – | – | – | – | – | – | – | – | 1.03 ± 0.018 | 0.964 ± 0.017 | 0.8858 ± 0.0045 | 0.9866 ± 0.0065
24 | 3C_VCAM1 | – | – | – | – | – | – | – | – | 1.05 ± 0.029 | 1.15 ± 0.027 | 1.33 ± 0.03 | 2.03 ± 0.072
25 | CASM3C_SAA | – | – | – | – | – | – | – | – | 1.02 ± 0.09 | 1.12 ± 0.018 | 1.094 ± 0.0048 | 1.72 ± 0.1
26 | CASM3C_MIG | – | – | – | – | – | – | – | – | 0.9799 ± 0.0029 | 0.9517 ± 0.009 | 0.96395 ± 0.0005 | 1.03 ± 0.015
27 | SAg_CD40 | – | – | – | – | – | – | – | – | 1.164 ± 0.003 | 1.39 ± 0.092 | 1.94 ± 0.027 | 5.89 ± 0.36
28 | KF3CT_MMP9 | – | – | – | – | – | – | – | – | 0.991 ± 0.0099 | 1.17 ± 0.028 | 1.45 ± 0.081 | 4.32 ± 0.16
29 | LPS_IL1a | – | – | – | – | – | – | – | – | 0.781 ± 0.039 | 0.8356 ± 0.0034 | 0.965 ± 0.057 | 1.56 ± 0.039
